# Source: PubChem BioAssay AID1159580 (chemical genetic matrix, 2015)
# Several values for one entry are separate records, joined by “and”; a condition that tells them apart may be missing. Equal entries are not always repeated. The whole screen tested about 5,500 compounds, of which about 2,000 (36%) were called active. Another 18% or so got no clear call; they are omitted. No stated cut-off is given here; in the data, active means normalized growth mostly below about 0.91 (no sharp cut-off); inconclusive means no clear call, values can overlap the other calls; inactive means mostly above about 0.92. The list shows a part of the results. More than one record can exist for a structure, and the calls need not agree.
# Assay: chemical genetic growth profiling, strain panel (AID 1159580);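 further: tested at 20 µM; growth read once vehicle control cultures reached saturation at 30 °C; 1 = growth at the plate median or of vehicle wells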
# Settings: growth OD
# [1] = S. cerevisiae deletion strains, locus YAL013W, strain DEP1, stronger effect = lower value
# [2] = S. cerevisiae deletion strains, locus YAL040C, strain CLN3, stronger effect = lower value
# [3] = S. cerevisiae deletion strains, locus YCL061C, strain MRC1 (second series), stronger effect = lower value
# [4] = S. cerevisiae deletion strains, locus YDR150W, strain NUM1, stronger effect = lower value
# [5] = S. cerevisiae deletion strains, locus YDR363W, strain ESC2, stronger effect = lower value
# [6] = S. cerevisiae deletion strains, locus YER002W, strain NOP16, stronger effect = lower value
# [7] = S. cerevisiae deletion strains, locus YJR075W, strain HOC1, stronger effect = lower value
# [8] = S. cerevisiae deletion strains, locus YNL175C, strain NOP13, stronger effect = lower value
# [9] = S. cerevisiae deletion strains, locus YNL197C, strain WHI3, stronger effect = lower value
# [10] = S. cerevisiae deletion strains, locus YNL224C, strain SQS1, stronger effect = lower value
# [11] = S. cerevisiae deletion strains, locus YOR083W, strain WHI5 (second series), stronger effect = lower value
# [12] = S. cerevisiae deletion strains, locus YPL241C, strain CIN2, stronger effect = lower value
# [13] = S. cerevisiae deletion strains, locus YNL153C, strain GIM3, stronger effect = lower value
# [14] = S. cerevisiae deletion strains, locus YPL055C, strain LGE1, stronger effect = lower value
# [15] = S. cerevisiae deletion strains, locus YDL101C, strain DUN1, stronger effect = lower value
# [16] = S. cerevisiae deletion strains, locus YHR030C, strain SLT2, stronger effect = lower value
structure (smiles),measurement,setting,value
CN(C)c1cc2c(Nc3ccc4c(cnn4Cc4ccccc4)c3)ncnc2cn1,normalized growth,[1],0.994 (inactive)
same,normalized growth,[2],0.971 (inactive)
same,normalized growth,[3],1.01 (inactive)
same,normalized growth,[4],1.01 (inactive)
same,normalized growth,[5],0.998 (inactive)
same,normalized growth,[6],0.98 (inactive)
same,normalized growth,[7],1.01 (inactive)
same,normalized growth,"S. cerevisiae deletion strains, locus YNL128W, strain TEP1, stronger effect = lower value",1 (inactive)
same,normalized growth,[8],0.995 (inactive)
same,normalized growth,[9],1 (inactive)
same,normalized growth,[10],1.02 (inactive)
same,normalized growth,[11],0.954 (inactive)
same,normalized growth,[12],1 (inactive)
CC(C)[C@@H](CO)Nc1nc(Nc2cccc(Cl)c2)c2ncn(C(C)C)c2n1,normalized growth,[1],1.01 (inactive)
same,normalized growth,[2],1.01 (inactive)
same,normalized growth,[3],1.01 (inactive)
same,normalized growth,[5],1.02 (inactive)
same,normalized growth,[6],1.04 (inactive)
same,normalized growth,[7],1.02 (inactive)
same,normalized growth,[13],0.894 (inactive)
same,normalized growth,[8],0.982 (inactive)
same,normalized growth,[9],0.994 (inactive)
same,normalized growth,[10],0.989 (inactive)
same,normalized growth,[11],0.913 (inactive)
same,normalized growth,[14],1.02 (inactive)
COc1cc2ncnc(Nc3cccc(Cl)c3)c2cc1OC,normalized growth,[1],0.962 (inactive) and 0.936 (inactive)
same,normalized growth,[2],1.03 (inactive)
same,normalized growth,"S. cerevisiae deletion strains, locus YBR229C, strain ROT2, stronger effect = lower value",0.962 (inactive)
same,normalized growth,[3],0.987 (inactive)
same,normalized growth,"S. cerevisiae deletion strains, locus YCL061C, strain MRC1, stronger effect = lower value",0.956 (inactive)
same,normalized growth,[15],0.985 (inactive)
same,normalized growth,"S. cerevisiae deletion strains, locus YDL134C, strain PPH21, stronger effect = lower value",0.877 (active)
same,normalized growth,[4],0.915 (inactive) and 0.999 (inactive)
same,normalized growth,[5],0.968 (inactive)
same,normalized growth,"S. cerevisiae deletion strains, locus YEL061C, strain CIN8, stronger effect = lower value",0.834 (active)
same,normalized growth,[6],0.976 (inactive)
same,normalized growth,"S. cerevisiae deletion strains, locus YGR078C, strain PAC10, stronger effect = lower value",0.968 (inactive) and 0.958 (inactive)
same,normalized growth,"S. cerevisiae deletion strains, locus YGR229C, strain SMI1, stronger effect = lower value",0.97 (inactive)
same,normalized growth,[16],0.882 (inactive)
same,normalized growth,"S. cerevisiae deletion strains, locus YHR087W, strain rtc3, stronger effect = lower value",0.95 (inactive)
same,normalized growth,[7],0.906 (inactive)
same,normalized growth,"S. cerevisiae deletion strains, locus YLR039C, strain RIC1, stronger effect = lower value",1.03 (inactive)
same,normalized growth,"S. cerevisiae deletion strains, locus YLR058C, strain SHM2 (second series), stronger effect = lower value",0.981 (inactive)
same,normalized growth,"S. cerevisiae deletion strains, locus YLR085C, strain ARP6, stronger effect = lower value",0.46 (active)
same,normalized growth,"S. cerevisiae deletion strains, locus YLR262C, strain YPT6, stronger effect = lower value",1.02 (inactive)
same,normalized growth,"S. cerevisiae deletion strains, locus YML094W, strain GIM5, stronger effect = lower value",0.828 (active)
same,normalized growth,"S. cerevisiae deletion strains, locus YMR219W, strain ESC1, stronger effect = lower value",0.986 (inactive)
same,normalized growth,"S. cerevisiae deletion strains, locus YMR263W, strain SAP30, stronger effect = lower value",0.91 (inactive)
same,normalized growth,"S. cerevisiae deletion strains, locus YMR307W, strain GAS1, stronger effect = lower value",0.562 (active) and 0.979 (inactive)
same,normalized growth,[13],0.974 (inactive)
same,normalized growth,[8],0.954 (inactive)
same,normalized growth,[9],0.982 (inactive)
same,normalized growth,[10],0.965 (inactive)
same,normalized growth,"S. cerevisiae deletion strains, locus YNL298W, strain CLA4 (second series), stronger effect = lower value",0.883 (inactive)
same,normalized growth,"S. cerevisiae deletion strains, locus YNL322C, strain KRE1, stronger effect = lower value",0.99 (inactive)
same,normalized growth,"S. cerevisiae deletion strains, locus YNR030W, strain Alg12, stronger effect = lower value",0.82 (active)
same,normalized growth,[11],0.89 (inactive)
same,normalized growth,[14],0.815 (inactive) and 0.967 (inactive)
same,normalized growth,[12],0.831 (active)
same,normalized growth,"S. cerevisiae deletion strains, locus YPR135W, strain CTF4, stronger effect = lower value",0.533 (active)
same,normalized growth,"S. cerevisiae strains, strain wild type, stronger effect = lower value",0.926 (inactive)
COc1cc(C2CC(=S)Nc3ccccc3S2)cc(OC)c1OC (configuration not stated),normalized growth,"S. cerevisiae deletion strains, locus YAR019C, strain CDC15, stronger effect = lower value",0.99 (inactive)
same,normalized growth,"S. cerevisiae deletion strains, locus YBL105C, strain PKC1, stronger effect = lower value",0.986 (inactive)
same,normalized growth,"S. cerevisiae deletion strains, locus YBR135W, strain CKS1, stronger effect = lower value",0.993 (inactive)
same,normalized growth,"S. cerevisiae deletion strains, locus YBR136W, strain MEC1, stronger effect = lower value",0.992 (inactive)
same,normalized growth,"S. cerevisiae deletion strains, locus YBR160W, strain CDC28, stronger effect = lower value",1 (inactive)
same,normalized growth,"S. cerevisiae deletion strains, locus YDL017W, strain CDC7, stronger effect = lower value",0.998 (inactive)
same,normalized growth,"S. cerevisiae deletion strains, locus YDL028C, strain MPS1, stronger effect = lower value",0.981 (inactive)
same,normalized growth,[15],0.987 (inactive)
same,normalized growth,"S. cerevisiae deletion strains, locus YDL108W, strain KIN28, stronger effect = lower value",0.978 (inactive)
same,normalized growth,"S. cerevisiae deletion strains, locus YDL132W, strain cdc53, stronger effect = lower value",0.999 (inactive)
same,normalized growth,"S. cerevisiae deletion strains, locus YDL214C, strain PRR2, stronger effect = lower value",0.923 (inactive)
same,normalized growth,"S. cerevisiae deletion strains, locus YDR052C, strain DBF4, stronger effect = lower value",0.995 (inactive)
same,normalized growth,"S. cerevisiae deletion strains, locus YDR054C, strain cdc34, stronger effect = lower value",0.986 (inactive)
same,normalized growth,"S. cerevisiae deletion strains, locus YDR226W, strain ADK1, stronger effect = lower value",0.99 (inactive)
same,normalized growth,"S. cerevisiae deletion strains, locus YDR477W, strain SNF1, stronger effect = lower value",0.969 (inactive)
same,normalized growth,"S. cerevisiae deletion strains, locus YER123W, strain YCK3, stronger effect = lower value",0.881 (inactive)
same,normalized growth,"S. cerevisiae deletion strains, locus YER133W, strain GLC7, stronger effect = lower value",0.941 (inactive)
same,normalized growth,"S. cerevisiae deletion strains, locus YFL009W, strain cdc4, stronger effect = lower value",0.988 (inactive)
same,normalized growth,"S. cerevisiae deletion strains, locus YFL029C, strain CAK1, stronger effect = lower value",0.988 (inactive)
same,normalized growth,"S. cerevisiae deletion strains, locus YFR003C, strain YPI1, stronger effect = lower value",0.99 (inactive)
same,normalized growth,"S. cerevisiae deletion strains, locus YFR019W, strain FAB1, stronger effect = lower value",0.945 (inactive)
same,normalized growth,"S. cerevisiae deletion strains, locus YFR028C, strain CDC14, stronger effect = lower value",0.993 (inactive)
same,normalized growth,"S. cerevisiae deletion strains, locus YGR040W, strain KSS1, stronger effect = lower value",0.94 (inactive)
same,normalized growth,"S. cerevisiae deletion strains, locus YGR052W, strain FMP48, stronger effect = lower value",1.02 (inactive)
same,normalized growth,"S. cerevisiae deletion strains, locus YGR092W, strain DBF2, stronger effect = lower value",0.94 (inactive)
same,normalized growth,[16],1.07 (inactive)
same,normalized growth,"S. cerevisiae deletion strains, locus YHR079C, strain IRE1, stronger effect = lower value",1.04 (inactive)
same,normalized growth,"S. cerevisiae deletion strains, locus YHR082C, strain KSP1, stronger effect = lower value",1.06 (inactive)
same,normalized growth,"S. cerevisiae deletion strains, locus YHR205W, strain SCH9, stronger effect = lower value",0.974 (inactive)
same,normalized growth,"S. cerevisiae deletion strains, locus YIL147C, strain SLN1, stronger effect = lower value",0.98 (inactive)
same,normalized growth,"S. cerevisiae deletion strains, locus YJL095W, strain BCK1, stronger effect = lower value",1.08 (inactive)
same,normalized growth,"S. cerevisiae deletion strains, locus YJL128C, strain PBS2, stronger effect = lower value",0.942 (inactive)
same,normalized growth,"S. cerevisiae deletion strains, locus YJL157C, strain FAR1, stronger effect = lower value",0.928 (inactive)
same,normalized growth,"S. cerevisiae deletion strains, locus YJR016C, strain ILV3, stronger effect = lower value",1 (inactive)
same,normalized growth,"S. cerevisiae deletion strains, locus YJR066W, strain TOR1 (second series), stronger effect = lower value",0.937 (inactive)
same,normalized growth,"S. cerevisiae deletion strains, locus YJR066W, strain TOR1, stronger effect = lower value",1.08 (inactive)
same,normalized growth,"S. cerevisiae deletion strains, locus YKL048C, strain ELM1, stronger effect = lower value",0.975 (inactive)
same,normalized growth,"S. cerevisiae deletion strains, locus YKL067W, strain YNK1, stronger effect = lower value",0.946 (inactive)
same,normalized growth,"S. cerevisiae deletion strains, locus YKL101W, strain HSL1, stronger effect = lower value",0.951 (inactive)
same,normalized growth,"S. cerevisiae deletion strains, locus YKL193C, strain SDS22, stronger effect = lower value",0.994 (inactive)
same,normalized growth,"S. cerevisiae deletion strains, locus YKL203C, strain TOR2, stronger effect = lower value",1.03 (inactive)
same,normalized growth,"S. cerevisiae deletion strains, locus YLR113W, strain HOG1, stronger effect = lower value",1 (inactive)
same,normalized growth,"S. cerevisiae deletion strains, locus YLR133W, strain CKI1, stronger effect = lower value",0.978 (inactive)
same,normalized growth,"S. cerevisiae deletion strains, locus YLR403W, strain SFP1, stronger effect = lower value",0.967 (inactive)
same,normalized growth,"S. cerevisiae deletion strains, locus YML070W, strain DAK1, stronger effect = lower value",0.914 (inactive)
same,normalized growth,"S. cerevisiae deletion strains, locus YMR001C, strain CDC5, stronger effect = lower value",0.993 (inactive)
same,normalized growth,"S. cerevisiae deletion strains, locus YMR205C, strain PFK2 (second series), stronger effect = lower value",0.95 (inactive)
same,normalized growth,"S. cerevisiae deletion strains, locus YMR277W, strain FCP1, stronger effect = lower value",0.999 (inactive)
same,normalized growth,"S. cerevisiae deletion strains, locus YNL006W, strain LST8, stronger effect = lower value",0.994 (inactive)
same,normalized growth,"S. cerevisiae deletion strains, locus YNL020C, strain ARK1, stronger effect = lower value",0.961 (inactive)
same,normalized growth,"S. cerevisiae deletion strains, locus YNL161W, strain CBK1, stronger effect = lower value",0.995 (inactive)
same,normalized growth,"S. cerevisiae deletion strains, locus YNL183C, strain NPR1, stronger effect = lower value",1.06 (inactive)
same,normalized growth,"S. cerevisiae deletion strains, locus YNL207W, strain RIO2, stronger effect = lower value",0.987 (inactive)
same,normalized growth,"S. cerevisiae deletion strains, locus YNL222W, strain SSU72, stronger effect = lower value",0.974 (inactive)
same,normalized growth,"S. cerevisiae deletion strains, locus YNL307C, strain MCK1 (second series), stronger effect = lower value",0.963 (inactive)
same,normalized growth,"S. cerevisiae deletion strains, locus YOL078W, strain AVO1, stronger effect = lower value",0.985 (inactive)
same,normalized growth,"S. cerevisiae deletion strains, locus YOL136C, strain PFK27, stronger effect = lower value",0.939 (inactive)
same,normalized growth,"S. cerevisiae deletion strains, locus YOR061W, strain CKA2, stronger effect = lower value",0.944 (inactive)
same,normalized growth,"S. cerevisiae deletion strains, locus YOR119C, strain RIO1, stronger effect = lower value",1.01 (inactive)
same,normalized growth,"S. cerevisiae deletion strains, locus YOR231W, strain MKK1, stronger effect = lower value",1.03 (inactive)
same,normalized growth,"S. cerevisiae deletion strains, locus YOR329C, strain SCD5, stronger effect = lower value",0.999 (inactive)
same,normalized growth,"S. cerevisiae deletion strains, locus YPL031C, strain PHO85, stronger effect = lower value",0.953 (inactive)
same,normalized growth,"S. cerevisiae deletion strains, locus YPL153C, strain RAD53, stronger effect = lower value",0.945 (inactive)
same,normalized growth,"S. cerevisiae deletion strains, locus YPL204W, strain HRR25, stronger effect = lower value",0.962 (inactive)
same,normalized growth,"S. cerevisiae deletion strains, locus YPL209C, strain IPL1, stronger effect = lower value",0.983 (inactive)
same,normalized growth,"S. cerevisiae deletion strains, locus YPL256C, strain CLN2, stronger effect = lower value",1.05 (inactive)
same,normalized growth,"S. cerevisiae deletion strains, locus YPR025C, strain CCL1, stronger effect = lower value",0.994 (inactive)
same,normalized growth,"S. cerevisiae deletion strains, locus YPR106W, strain ISR1, stronger effect = lower value",0.992 (inactive)
same,normalized growth,"S. cerevisiae deletion strains, locus YPR111W, strain DBF20, stronger effect = lower value",0.981 (inactive)
same,normalized growth,"S. cerevisiae deletion strains, strain NNK1, stronger effect = lower value",0.988 (inactive)
same,normalized growth,"S. cerevisiae deletion strains, strain TSCII, stronger effect = lower value",0.999 (inactive)
